From PubChem BioAssay (NCI)
Where “and” joins values, the source holds several entries; their conditions need not be identical. Equal entries are not always repeated. This is part of a sample that, as a whole, favours compounds with a hit. Of some 83,000 tested, about 20% had one in any assay.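 Compound tested at a single concentration for 48 hours in 96-well plates; a percent growth value below 10 was scored as active.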 Calls of active or inactive are those of the source.

Columns and labels:
Test in all cases: NCI-60 one-dose screen, 48 h (100 = growth as untreated, 0 = no growth, -100 = all killed)
DU-145 prostate = test system: DU-145 prostate
K-562 leukemia = test system: K-562 leukemia
MALME-3M melanoma = test system: MALME-3M melanoma
MDA-MB-231 breast = test system: MDA-MB-231 breast
RXF 393 renal = test system: RXF 393 renal
SF-268 CNS = test system: SF-268 CNS
SF-295 CNS = test system: SF-295 CNS
SF-539 CNS = test system: SF-539 CNS
UACC-257 melanoma = test system: UACC-257 melanoma
HCT-15 colon = test system: HCT-15 colon
HT29 colon = test system: HT29 colon
SNB-75 CNS = test system: SNB-75 CNS
SNB-19 CNS = test system: SNB-19 CNS
U251 CNS = test system: U251 CNS
PC-3 prostate = test system: PC-3 prostate
SK-MEL-5 melanoma = test system: SK-MEL-5 melanoma
UACC-62 melanoma = test system: UACC-62 melanoma
LOX IMVI melanoma = test system: LOX IMVI melanoma
M14 melanoma = settings: 10 µM
SK-MEL-28 melanoma = settings: 10 µM

With `CN(Cc1cnc2nc(N)nc(N)c2n1)c1ccc(C(=O)N[C@@H](CCC(=O)O)C(=O)O)cc1` the growth (DU-145 prostate; 2.5 µM) was 31.8% (inactive), the growth (DU-145 prostate; 10 µM) was 39.6% (inactive) and the growth (K-562 leukemia; 2.5 µM) was 23.8% (inactive). For the same compound, the growth (K-562 leukemia; 10 µM) was 23.3% (inactive), the growth (MALME-3M melanoma; 2.5 µM) was 61.6% (inactive) and the growth (MALME-3M melanoma; 10 µM) was 62% (inactive). The growth (MDA-MB-231 breast; 2.5 µM) was 71.1% (inactive), the growth (MDA-MB-231 breast; 10 µM) was 59.9% (inactive) and the growth (RXF 393 renal; 2.5 µM) was 18.7% (inactive). The growth (RXF 393 renal; 10 µM) was 13% (inactive), the growth (SF-268 CNS; 2.5 µM) was 36.8% (inactive) and the growth (SF-268 CNS; 10 µM) was 25.1% (inactive). The growth (SF-295 CNS; 2.5 µM) was 18.4% (inactive), the growth (SF-295 CNS; 10 µM) was 19.7% (inactive) and the growth (SF-539 CNS; 2.5 µM) was -3.25% (active). The growth (SF-539 CNS; 10 µM) was -0.266% (active), the growth (UACC-257 melanoma; 2.5 µM) was 9.31% (active) and the growth (UACC-257 melanoma; 10 µM) was 12% (inactive). For the same compound, the growth (HCT-15 colon; 2.5 µM) was 28.5% (inactive), the growth (HCT-15 colon; 10 µM) was 36% (inactive) and the growth (HT29 colon; 2.5 µM) was 29% (inactive). For the same compound, the growth (HT29 colon; 10 µM) was 25.9% (inactive), the growth (SNB-75 CNS; 2.5 µM) was 73.8% (inactive) and the growth (SNB-75 CNS; 10 µM) was 66% (inactive). The growth (SNB-19 CNS; 2.5 µM) was 33.9% (inactive), the growth (SNB-19 CNS; 10 µM) was 29.5% (inactive) and the growth (U251 CNS; 2.5 µM) was 34.1% (inactive). The growth (U251 CNS; 10 µM) was 38.3% (inactive), the growth (PC-3 prostate; 2.5 µM) was 33.8% (inactive) and the growth (PC-3 prostate; 10 µM) was 37% (inactive). The growth (SK-MEL-5 melanoma; 2.5 µM) was 20% (inactive), the growth (SK-MEL-5 melanoma; 10 µM) was 3.31% (active) and the growth (UACC-62 melanoma; 2.5 µM) was 24.5% (inactive). For the same compound, the growth (UACC-62 melanoma; 10 µM) was 16.8% (inactive), the growth (LOX IMVI melanoma; 2.5 µM) was 14.3% (inactive) and the growth (LOX IMVI melanoma; 10 µM) was 16.3% (inactive).

`CC[C@@]1(O)C(=O)OCc2c1cc1n(c2=O)Cc2cc3c(CN(C)C)c(O)ccc3nc2-1` was tested, and the growth (DU-145 prostate; 10 µM) was -18% (active), the growth (K-562 leukemia; 10 µM) was -22.7% (active) and the growth (MALME-3M melanoma; 10 µM) was -11% (active) and -39.7% (active). For the same compound, the growth (MDA-MB-231 breast; 10 µM) was 35.9% (inactive) and 47.6% (inactive), the growth (RXF 393 renal; 10 µM) was -63.5% (active) and 11.3% (inactive) and the growth (SF-268 CNS; 10 µM) was 6.03% (active) and 13.3% (inactive). The growth (SF-295 CNS; 10 µM) was -31.3% (active) and -15% (active), the growth (SF-539 CNS; 10 µM) was -19% (active) and -42.7% (active) and the growth (UACC-257 melanoma; 10 µM) was -57.9% (active) and 5.98% (active). For the same compound, the growth (M14 melanoma) was -7.26% (active) and -31.9% (active), the growth (HCT-15 colon; 10 µM) was 21.2% (inactive) and -10.4% (active) and the growth (HT29 colon; 10 µM) was -15.4% (active) and -22.9% (active). The growth (SNB-75 CNS; 10 µM) was 2.72% (active) and -62.8% (active), the growth (SNB-19 CNS; 10 µM) was 16% (inactive) and 10.7% (inactive) and the growth (U251 CNS; 10 µM) was -23% (active) and 2.06% (active). For the same compound, the growth (PC-3 prostate; 10 µM) was -1.74% (active), the growth (SK-MEL-5 melanoma; 10 µM) was -85.8% (active) and -77.4% (active) and the growth (UACC-62 melanoma; 10 µM) was -73.1% (active) and -71.5% (active). The growth (LOX IMVI melanoma; 10 µM) was -14.1% (active) and -34.9% (active) and the growth (SK-MEL-28 melanoma) was 19.5% (inactive).

With `COc1ccc2sc3cccc(NCCN(C)C)c3c(=O)c2c1` the growth (DU-145 prostate; 10 µM) was 53.6% (inactive) and 14.8% (inactive), the growth (K-562 leukemia; 10 µM) was 17.2% (inactive) and -40.4% (active) and the growth (MALME-3M melanoma; 10 µM) was 18.6% (inactive) and -90.3% (active). The growth (MDA-MB-231 breast; 10 µM) was 42.1% (inactive) and -72.9% (active), the growth (RXF 393 renal; 10 µM) was 59.7% (inactive) and -15.9% (active) and the growth (SF-268 CNS; 10 µM) was 42.9% (inactive) and 12.4% (inactive). The growth (SF-295 CNS; 10 µM) was -16.7% (active) and -31.7% (active), the growth (SF-539 CNS; 10 µM) was 49.8% (inactive) and -8.1% (active) and the growth (UACC-257 melanoma; 10 µM) was -83.3% (active). For the same compound, the growth (M14 melanoma) was 59.1% (inactive) and -84.9% (active), the growth (HCT-15 colon; 10 µM) was 32.2% (inactive) and -29.5% (active) and the growth (HT29 colon; 10 µM) was 5.38% (active) and -36.9% (active). For the same compound, the growth (SNB-75 CNS; 10 µM) was 51.8% (inactive) and -6.29% (active), the growth (SNB-19 CNS; 10 µM) was 63.9% (inactive) and 13.6% (inactive) and the growth (U251 CNS; 10 µM) was -18.1% (active). The growth (PC-3 prostate; 10 µM) was 34.2% (inactive) and 21.1% (inactive), the growth (SK-MEL-5 melanoma; 10 µM) was 65.1% (inactive) and -98.2% (active) and the growth (UACC-62 melanoma; 10 µM) was 64.4% (inactive) and -96.3% (active). The growth (LOX IMVI melanoma; 10 µM) was 17.1% (inactive) and -91% (active) and the growth (SK-MEL-28 melanoma) was 85.8% (inactive) and -80.8% (active).

For `CC/C(=C(\c1ccccc1)c1ccc(OCCN(C)C)cc1)c1ccccc1`, the growth (DU-145 prostate; 10 µM) was 65.4% (inactive), the growth (DU-145 prostate; 12.5 µM) was 9.12% (active) and the growth (K-562 leukemia; 10 µM) was 0.0322% (active). The growth (K-562 leukemia; 12.5 µM) was -38.6% (active), the growth (MALME-3M melanoma; 10 µM) was -67.5% (active) and the growth (MALME-3M melanoma; 12.5 µM) was -95.7% (active). The growth (MDA-MB-231 breast; 10 µM) was 45.2% (inactive), the growth (MDA-MB-231 breast; 12.5 µM) was -26.4% (active) and the growth (RXF 393 renal; 10 µM) was -22.4% (active). The growth (RXF 393 renal; 12.5 µM) was -56.8% (active), the growth (SF-268 CNS; 10 µM) was 56.7% (inactive) and the growth (SF-268 CNS; 12.5 µM) was 32.4% (inactive). For the same compound, the growth (SF-295 CNS; 10 µM) was 40.2% (inactive), the growth (SF-295 CNS; 12.5 µM) was -68% (active) and the growth (SF-539 CNS; 12.5 µM) was -95.2% (active). For the same compound, the growth (UACC-257 melanoma; 10 µM) was -64.3% (active), the growth (UACC-257 melanoma; 12.5 µM) was -34.3% (active) and the growth (M14 melanoma) was -75% (active). For the same compound, the growth (HCT-15 colon; 10 µM) was 7.63% (active), the growth (HCT-15 colon; 12.5 µM) was -65% (active) and the growth (HT29 colon; 10 µM) was -11.2% (active). For the same compound, the growth (HT29 colon; 12.5 µM) was -66.6% (active), the growth (SNB-75 CNS; 10 µM) was 39.9% (inactive) and the growth (SNB-75 CNS; 12.5 µM) was -4.48% (active). The growth (SNB-19 CNS; 10 µM) was 52.6% (inactive), the growth (SNB-19 CNS; 12.5 µM) was 1.19% (active) and the growth (U251 CNS; 10 µM) was 4.8% (active). The growth (U251 CNS; 12.5 µM) was -84.3% (active), the growth (PC-3 prostate; 10 µM) was 34.4% (inactive) and the growth (PC-3 prostate; 12.5 µM) was -30.7% (active). The growth (SK-MEL-5 melanoma; 10 µM) was -95.2% (active), the growth (SK-MEL-5 melanoma; 12.5 µM) was -94.3% (active) and the growth (UACC-62 melanoma; 12.5 µM) was -90.5% (active). The growth (LOX IMVI melanoma; 10 µM) was -43.9% (active), the growth (LOX IMVI melanoma; 12.5 µM) was -99% (active) and the growth (SK-MEL-28 melanoma) was 11.3% (inactive).
